In PubChem BioAssay (NCATS):
Where “and” joins values, the source holds several entries; their conditions need not be identical. Equal entries are not always repeated. Inconclusive results are not listed. Calls of active or inactive are those of the source. Unless noted, calls follow the shape of the dose curve; as a rule, active = well fitted curve in either direction with a large enough effect (not every such curve was filed as active); inconclusive = small, poorly fitted or top-dose-only effect, or another doubt; inactive = flat fitted curve, though single readings scatter.

Legend:
[1] = AP1 Signaling Pathway (AID 357); conditions: ME-180 (cervical carcinoma) AP-1-bla reporter, EGF-induced, beta-lactamase ratio, 5 h;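 also: ME-180 reporter cells stimulated with EGF at its EC50 level; % is scaled to controls: 0 for no effect and ±100 for the full control effect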
Outline: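 In this screen, ME-180 cells in Opti-MEM with 0.5% dialyzed FBS received EC50 EGF and compound titrations for 5 h. AP-1 reporter beta-lactamase was detected via CCF4 ratio, giving AC50 for positive and negative modulators.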

[2] = target: Cytochrome P450 1A2 (Homo sapiens) (UniProt P05177); assay: p450-cyp1a2 (AID 410; calls by dose curve; also: potency is read from the fitted curve at half-maximal effect;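 as to activity change, negative = inhibition: -100% = full effect of reference inhibitor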); conditions: recombinant CYP1A2, luciferin-ME demethylation, luminescence; series mostly up to 57 µM
Sequence of Cytochrome P450 1A2 (Homo sapiens) (P05177 whole entry, looked up): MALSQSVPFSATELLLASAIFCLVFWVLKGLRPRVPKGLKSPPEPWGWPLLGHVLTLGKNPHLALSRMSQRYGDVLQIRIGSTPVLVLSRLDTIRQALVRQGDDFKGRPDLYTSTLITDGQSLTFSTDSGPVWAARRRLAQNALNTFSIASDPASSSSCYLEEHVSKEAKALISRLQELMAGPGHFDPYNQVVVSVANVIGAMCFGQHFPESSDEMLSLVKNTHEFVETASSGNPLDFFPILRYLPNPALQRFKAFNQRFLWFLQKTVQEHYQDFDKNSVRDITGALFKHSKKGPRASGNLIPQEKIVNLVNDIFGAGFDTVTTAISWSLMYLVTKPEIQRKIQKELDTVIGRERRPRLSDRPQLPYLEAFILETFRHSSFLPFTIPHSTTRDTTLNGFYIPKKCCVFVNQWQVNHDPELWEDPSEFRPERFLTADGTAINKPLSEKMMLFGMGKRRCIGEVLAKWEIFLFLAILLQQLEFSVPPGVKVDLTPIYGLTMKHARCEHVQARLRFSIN
Outline: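 Luminescent readout of luciferin formed from Luciferin-ME by human CYP1A2; data normalized against complete inhibition by 57 uM furafylline. Enzyme 20nM, substrate 100uM at Km, 100mM KPO4 buffer, 60 min reaction at room temperature.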

[3] = target: Lysosomal acid glucosylceramidase (Homo sapiens) (UniProt P04062); assay: Glucocerebrosidase-p2 (AID 348; in the data active = potency below about 10 µM; also: potency is read from the fitted curve at half-maximal effect); conditions: purified GBA, blue fluorogenic substrate, 40 min
Sequence of Lysosomal acid glucosylceramidase (Homo sapiens) (P04062 whole entry, looked up): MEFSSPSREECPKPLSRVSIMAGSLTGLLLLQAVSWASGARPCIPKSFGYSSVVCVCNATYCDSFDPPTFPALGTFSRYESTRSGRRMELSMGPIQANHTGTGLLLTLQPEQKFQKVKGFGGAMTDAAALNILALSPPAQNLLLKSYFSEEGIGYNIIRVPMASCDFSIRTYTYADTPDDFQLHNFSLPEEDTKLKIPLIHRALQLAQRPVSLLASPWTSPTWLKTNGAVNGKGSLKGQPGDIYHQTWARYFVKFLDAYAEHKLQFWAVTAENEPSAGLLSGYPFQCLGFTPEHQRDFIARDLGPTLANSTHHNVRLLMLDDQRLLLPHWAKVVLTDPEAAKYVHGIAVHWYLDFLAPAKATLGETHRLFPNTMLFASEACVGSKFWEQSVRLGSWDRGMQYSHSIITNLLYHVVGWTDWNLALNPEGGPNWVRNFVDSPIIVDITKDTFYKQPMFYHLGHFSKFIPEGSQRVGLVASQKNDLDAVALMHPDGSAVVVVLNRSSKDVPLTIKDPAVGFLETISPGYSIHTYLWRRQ
Outline: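 Compounds titrated from 0.6 nM upwards against 0.2 nM enzyme in pH 5.9 citric acid/KH2PO4, taurocholate, tween-20; blue fluorogenic substrate 80 uM, 40 min room temperature, stopped and read Ex 365/Em 440 for AC50.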

[4] = NFAT Signaling Pathway (AID 444); conditions: Jurkat NFAT-bla M1, carbachol, beta-lactamase ratio, 5 h;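 also: carbachol stimulus at about its EC50 of 1 µM final; % is scaled to controls: 0 for no effect and ±100 for the full control effect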
Outline: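 Jurkat cells with NFAT-driven β-lactamase reporter and co-expressed M1 receptor, stimulated with carbachol (final 1 uM, ~EC50), compound titration, 5 h at 37 °C. CCF4 loaded 1 h at RT; 460/530 nm ratio gave %activity and AC50.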

For `CC(=O)OC(C)C[N+](C)(C)C` (stereo unspecified), the activity change, negative = inhibition ([1]; at 17.2 µM (top of the series)) was 11.1% (inactive).

For `Cc1nnc(SCC2=C(C(=O)O)N3C(=O)[C@@H](NC(=O)Cn4cnnn4)[C@H]3SC2)s1`, the activity change, negative = inhibition ([1]; at 17.2 µM (top of the series)) was 6.59% (inactive).

In the case of `COC(=O)[C@@H](N)Cc1ccc(O)c(O)c1`, the activity change, negative = inhibition ([1]; at 38 µM (top of the series)) is reported as 2.14% (inactive).

In the case of `Cc1nc2sccn2c(=O)c1CCN1CCC(=C(c2ccc(F)cc2)c2ccc(F)cc2)CC1`, the activity change, negative = inhibition ([1]; at 17.2 µM (top of the series)) is reported as -9.89% (inactive), the activity change, negative = inhibition ([1]; at 38 µM (top of the series)) is reported as -17.2% (inactive) and the Potency [2] is reported as “inactive”.

With `CNCCCN1c2ccccc2CCc2ccccc21` the activity change, negative = inhibition ([1]; at 17.2 µM (top of the series)) was 29.5% (inactive) and 18.8% (inactive).

For `CCCC(C(=O)OCCN(CC)CC)(c1ccccc1)c1ccccc1`, the activity change, negative = inhibition ([1]; at 17.2 µM (top of the series)) was 16.9% (inactive), the activity change, negative = inhibition ([1]; at 38 µM (top of the series)) was 20.9% (inactive) and the Potency [2] was “inactive”.

For `CCOC(=O)C1=C(C)NC(C)=C(C(=O)OC)C1c1cccc(Cl)c1Cl` (stereo unspecified), the activity change, negative = inhibition ([1]; at 17.2 µM (top of the series)) was -7.25% (inactive).

For `CN(C)CCOC(=O)COc1ccc(Cl)cc1`, the activity change, negative = inhibition ([1]; at 17.2 µM (top of the series)) was 0.605% (inactive), the activity change, negative = inhibition ([1]; at 38 µM (top of the series)) was -0.251% (inactive) and the Potency [2] was 15.8 µM (active) and 10 µM (active).

For `CCN(CC)CCOCCOC(=O)C1(c2ccccc2)CCCC1`, the activity change, negative = inhibition ([1]; at 17.2 µM (top of the series)) was -7.4% (inactive), the activity change, negative = inhibition ([1]; at 38 µM (top of the series)) was 16.3% (inactive) and the Potency [2] was 12.6 µM (active).

In the case of `CN/C(=C\[N+](=O)[O-])NCCSCc1ccc(CN(C)C)o1`, the activity change, negative = inhibition ([1]; at 17.2 µM (top of the series)) is reported as -3.39% (inactive) and the activity change, negative = inhibition ([1]; at 38 µM (top of the series)) is reported as -6.59% (inactive).

With `O=C(O)CP(=O)(O)O` the Potency [3] was > 11.4 µM (inactive), the activity change, negative = inhibition ([1]; at 7.69 µM (top of the series)) was 0.401% (inactive) and the activity change, negative = inhibition ([1]; at 38 µM (top of the series)) was 7.05% (inactive). For the same molecule, the Potency [2] was “inactive”, the activity change, negative = inhibition ([4]; at 7.69 µM (top of the series)) was -1.52% (inactive) and the activity change, negative = inhibition ([4]; at 38 µM (top of the series)) was 3.66% (inactive).

For `COCCOC(=O)C1=C(C)NC(C)=C(C(=O)OC(C)C)C1c1cccc([N+](=O)[O-])c1` (stereo unspecified), the activity change, negative = inhibition ([1]; at 17.2 µM (top of the series)) was -20.8% (inactive).

For `CC(C)(C)NCC(O)c1cc(O)cc(O)c1` (stereo unspecified), the activity change, negative = inhibition ([1]; at 17.2 µM (top of the series)) was -16.4% (inactive).

With `CC(=O)Oc1cc(C(C)C)c(OCCN(C)C)cc1C` the activity change, negative = inhibition ([1]; at 17.2 µM (top of the series)) was 7.18% (inactive), the activity change, negative = inhibition ([1]; at 38 µM (top of the series)) was 22.7% (inactive) and the Potency [2] was 7.94 µM (active) and 3.16 µM (active).

In the case of `CCN(CC)CC(=O)Nc1c(C)cccc1C`, the activity change, negative = inhibition ([1]; at 17.2 µM (top of the series)) is reported as 8.06% (inactive) and 2.56% (inactive) and 5.37% (inactive) and the activity change, negative = inhibition ([1]; at 38 µM (top of the series)) is reported as 19.9% (inactive).

In the case of `COc1ccc(CCN(C)CCCC(C#N)(c2cc(OC)c(OC)c(OC)c2)C(C)C)cc1OC` (stereo unspecified), the activity change, negative = inhibition ([1]; at 17.2 µM (top of the series)) is reported as -6.26% (inactive).

In the case of `COCCc1ccc(OCC(O)CNC(C)C)cc1` (stereo unspecified), the activity change, negative = inhibition ([1]; at 17.2 µM (top of the series)) is reported as 3.62% (inactive).

With `COCCCC/C(=N\OCCN)c1ccc(C(F)(F)F)cc1` the activity change, negative = inhibition ([1]; at 17.2 µM (top of the series)) was 14.9% (inactive).

For `CC(C)NNC(=O)c1ccncc1`, the activity change, negative = inhibition ([1]; at 17.2 µM (top of the series)) was 5.09% (inactive), the activity change, negative = inhibition ([1]; at 38 µM (top of the series)) was -0.742% (inactive) and the Potency [2] was “inactive”.

In the case of `CO[C@@]1(NC(=O)CSCC#N)C(=O)N2C(C(=O)O)=C(CSc3nnnn3C)CS[C@@H]21`, the activity change, negative = inhibition ([1]; at 17.2 µM (top of the series)) is reported as 6.1% (inactive).

In the case of `Cc1scc2c1N(C(=O)CN1CCN(C)CC1)c1ccccc1NC2=O`, the activity change, negative = inhibition ([1]; at 17.2 µM (top of the series)) is reported as 4.19% (inactive), the activity change, negative = inhibition ([1]; at 38 µM (top of the series)) is reported as 15.1% (inactive) and the Potency [2] is reported as “inactive”.

With `C[N+](C)(C)CCCCCCCCCC[N+](C)(C)C` the activity change, negative = inhibition ([1]; at 17.2 µM (top of the series)) was 5.88% (inactive) and 0.653% (inactive), the activity change, negative = inhibition ([1]; at 38 µM (top of the series)) was 6.36% (inactive) and the Potency [2] was “inactive”.

For `C(=C\c1ccccc1)/CN1CCN(C(c2ccccc2)c2ccccc2)CC1`, the activity change, negative = inhibition ([1]; at 17.2 µM (top of the series)) was -4.86% (inactive).

For `Cc1nc2ccccn2c(=O)c1CCN1CCC(C(=O)c2ccc(F)cc2)CC1`, the activity change, negative = inhibition ([1]; at 17.2 µM (top of the series)) was -5.86% (inactive), the activity change, negative = inhibition ([1]; at 38 µM (top of the series)) was 5.6% (inactive) and the Potency [2] was “inactive”.

In the case of `c1cnc(N2CCN(Cc3ccc4c(c3)OCO4)CC2)nc1`, the activity change, negative = inhibition ([1]; at 17.2 µM (top of the series)) is reported as -7.76% (inactive), the activity change, negative = inhibition ([1]; at 38 µM (top of the series)) is reported as 13.9% (inactive) and the Potency [2] is reported as 6.31 µM (active) and 3.16 µM (active) and 2 µM (active).

With `CCNC(=O)N1CCN(CCCC(c2ccc(F)cc2)c2ccc(F)cc2)CC1` the activity change, negative = inhibition ([1]; at 38 µM (top of the series)) was 1.34% (inactive).

For `CCO/C([O-])=N/c1c[n+](N2CCOCC2)no1`, the activity change, negative = inhibition ([1]; at 17.2 µM (top of the series)) was -2.58% (inactive) and 9.89% (inactive), the activity change, negative = inhibition ([1]; at 38 µM (top of the series)) was 19.4% (inactive) and the Potency [2] was “inactive”.

For `CCOC(=O)C1=C(C)NC(C)=C(C(=O)OC)C1c1cccc([N+](=O)[O-])c1` (stereo unspecified), the activity change, negative = inhibition ([1]; at 17.2 µM (top of the series)) was -25.4% (inactive).

With `CC1=NS(=O)(=O)c2cc(Cl)ccc2N1` the activity change, negative = inhibition ([1]; at 17.2 µM (top of the series)) was 5.8% (inactive) and -6.56% (inactive), the activity change, negative = inhibition ([1]; at 38 µM (top of the series)) was -8.76% (inactive) and the Potency [2] was 7.94 µM (active) and 3.16 µM (active) and 2 µM (active).

With `COc1cc(C(=O)OCCCN2CCCN(CCCOC(=O)c3cc(OC)c(OC)c(OC)c3)CC2)cc(OC)c1OC` the activity change, negative = inhibition ([1]; at 17.2 µM (top of the series)) was 24.5% (inactive) and the activity change, negative = inhibition ([1]; at 38 µM (top of the series)) was 15.7% (inactive).

With `CN(C)[C@@H]1C(=O)C(C(N)=O)=C(O)[C@@]2(O)C(=O)C3=C(O)c4c(O)ccc(Cl)c4[C@@H](O)[C@H]3C[C@@H]12` the activity change, negative = inhibition ([1]; at 17.2 µM (top of the series)) was -3.11% (inactive).

In the case of `CCCOc1ccccc1-c1nc2n[nH]nc2c(=O)[nH]1`, the activity change, negative = inhibition ([1]; at 17.2 µM (top of the series)) is reported as -18.5% (inactive), the activity change, negative = inhibition ([1]; at 38 µM (top of the series)) is reported as -7.91% (inactive) and the Potency [2] is reported as 5.01 µM (active) and 3.98 µM (active).
